# Experimental data published in PubChem BioAssay (Tox21).
# Results filed as inconclusive are left out. Entries that show only a call come without a potency. A number with no mark means an inactive call. Active and inactive are the calls of the source. The call rests on the fitted dose curve; in most records, active means well fitted curve in the direction sought with a large enough effect in the repeat runs; inconclusive means weak or mixed curves; inactive means no such curve, though single readings can be large; an effect the other way counts as inactive or inconclusive.
# Key:
# [1] = target: Cytochrome P450 2D6 (Homo sapiens) (UniProt P10635); experiment: Cytochrome P450 Family 2 Subfamily D Member 6 (CYP2D6) small molecule antagonists: luciferase reporter qHTS assay (AID 1671196); details: P450-Glo CYP2D6 enzyme assay, luciferin luminescence, 1 h; series mostly up to 115 µM; further: nearly all actives have a fitted effect of over 50% in size; further: potency means the concentration at half of the fitted maximal effect
# In short: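 P450-Glo format: CYP2D6 converts a proluciferin substrate to luciferin in an NADPH-driven reaction lasting 1 h at room temperature. Light output, proportional to CYP2D6 activity, reflects interference by test chemicals.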
# [2] = target: Cytochrome P450 2C19 (Homo sapiens) (UniProt P33261); experiment: Cytochrome P450 Family 2 Subfamily C Member 19 (CYP2C19) small molecule antagonists: luciferase reporter qHTS assay (AID 1671197); details: P450-Glo CYP2C19 enzyme, luciferin luminescence, 1 h; series mostly up to 115 µM; further: nearly all actives have a fitted effect of over 65% in size; further: potency means the concentration at half of the fitted maximal effect
# In short: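 Compounds were tested on CYP2C19 activity via proluciferin conversion to luciferin. The 37C, 1 h reaction followed NADPH addition; detection reagent stopped it.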
# [3] = target: Cytochrome P450 2C9 (Homo sapiens) (UniProt P11712); experiment: Cytochrome P450 Family 2 Subfamily C Member 9 (CYP2C9) small molecule antagonists: luciferase reporter qHTS assay (AID 1671198); details: P450-Glo CYP2C9 enzyme assay, luciferin luminescence; series mostly up to 115 µM; further: nearly all actives have a fitted effect of over 50% in size; further: potency means the concentration at half of the fitted maximal effect
# In short: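 P450-Glo proluciferin substrate with CYP2C9 enzyme; 10 min RT preincubation, then NADPH regeneration 1 h at 37C; luciferin detection reagent 20 min RT, luminescence in relative luminescence units.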
# [4] = target: Voltage-gated inwardly rectifying potassium channel KCNH2 (Homo sapiens) (UniProt Q12809); experiment: Human Ether-a-go-go-Related Gene (hERG) channel small molecule antagonists: fluorescence cell-based qHTS assay (AID 1671200); details: hERG-U2OS cells, FluxOR thallium flux fluorescence; series mostly up to 76.8 µM;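 further: hERG-expressing U2OS cells given a thallium stimulus after FluxOR II dye loading; nearly all actives have a fitted effect of over 50% in size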
# In short: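 Measured: Tl+ flux via fluorescence (480/540 nm) in hERG-expressing U2OS cells after 1 h dye loading at room temperature.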
# [5] = target: Cytochrome P450 3A4 (Homo sapiens) (UniProt P08684); experiment: Cytochrome P450 Family 3 Subfamily A Member 4 (CYP3A4) small molecule antagonists: luciferase reporter qHTS assay (AID 1671201); details: P450-Glo CYP3A4 enzyme, luciferin luminescence, 1 h; series mostly up to 115 µM; further: nearly all actives have a fitted effect of over 50% in size
# In short: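 Setup: enzyme-substrate mix, compound pin transfer, 10 min RT. Reaction: NADPH regeneration solution, 1 h RT. Readout: detection reagent stops turnover, luminescence measured after 20 min, expressed in relative luminescence units.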
# [6] = target: Cytochrome P450 1A2 (Homo sapiens) (UniProt P05177); experiment: Cytochrome P450 Family 1 Subfamily A Member 2 (CYP1A2) small molecule antagonists: luciferase reporter qHTS assay (AID 1671199); details: P450-Glo CYP1A2 enzyme, luciferin luminescence, 1 h; series mostly up to 115 µM; further: nearly all actives have a fitted effect of over 50% in size; further: potency means the concentration at half of the fitted maximal effect
# In short: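 Inhibition of CYP1A2 conversion of proluciferin to luciferin, detected by luminescence. Reaction run 1 h at room temperature with NADPH regeneration after brief compound preincubation.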
# Sequence of Cytochrome P450 3A4 (Homo sapiens) (P08684 whole entry, looked up): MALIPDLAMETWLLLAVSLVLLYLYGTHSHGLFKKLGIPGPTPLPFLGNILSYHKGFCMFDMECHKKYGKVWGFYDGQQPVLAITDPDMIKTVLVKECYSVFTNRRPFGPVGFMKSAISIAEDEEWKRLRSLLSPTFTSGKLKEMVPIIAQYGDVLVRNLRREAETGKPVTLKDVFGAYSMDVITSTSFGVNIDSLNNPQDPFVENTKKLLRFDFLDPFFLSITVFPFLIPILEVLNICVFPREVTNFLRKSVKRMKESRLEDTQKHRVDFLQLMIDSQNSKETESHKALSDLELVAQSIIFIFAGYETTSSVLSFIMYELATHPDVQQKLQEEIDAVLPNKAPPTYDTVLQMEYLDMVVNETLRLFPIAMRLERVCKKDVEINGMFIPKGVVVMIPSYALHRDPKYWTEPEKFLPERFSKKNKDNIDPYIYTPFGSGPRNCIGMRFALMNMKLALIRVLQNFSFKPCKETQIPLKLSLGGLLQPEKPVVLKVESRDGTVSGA
# Sequence of Voltage-gated inwardly rectifying potassium channel KCNH2 (Homo sapiens) (Q12809 whole entry, looked up): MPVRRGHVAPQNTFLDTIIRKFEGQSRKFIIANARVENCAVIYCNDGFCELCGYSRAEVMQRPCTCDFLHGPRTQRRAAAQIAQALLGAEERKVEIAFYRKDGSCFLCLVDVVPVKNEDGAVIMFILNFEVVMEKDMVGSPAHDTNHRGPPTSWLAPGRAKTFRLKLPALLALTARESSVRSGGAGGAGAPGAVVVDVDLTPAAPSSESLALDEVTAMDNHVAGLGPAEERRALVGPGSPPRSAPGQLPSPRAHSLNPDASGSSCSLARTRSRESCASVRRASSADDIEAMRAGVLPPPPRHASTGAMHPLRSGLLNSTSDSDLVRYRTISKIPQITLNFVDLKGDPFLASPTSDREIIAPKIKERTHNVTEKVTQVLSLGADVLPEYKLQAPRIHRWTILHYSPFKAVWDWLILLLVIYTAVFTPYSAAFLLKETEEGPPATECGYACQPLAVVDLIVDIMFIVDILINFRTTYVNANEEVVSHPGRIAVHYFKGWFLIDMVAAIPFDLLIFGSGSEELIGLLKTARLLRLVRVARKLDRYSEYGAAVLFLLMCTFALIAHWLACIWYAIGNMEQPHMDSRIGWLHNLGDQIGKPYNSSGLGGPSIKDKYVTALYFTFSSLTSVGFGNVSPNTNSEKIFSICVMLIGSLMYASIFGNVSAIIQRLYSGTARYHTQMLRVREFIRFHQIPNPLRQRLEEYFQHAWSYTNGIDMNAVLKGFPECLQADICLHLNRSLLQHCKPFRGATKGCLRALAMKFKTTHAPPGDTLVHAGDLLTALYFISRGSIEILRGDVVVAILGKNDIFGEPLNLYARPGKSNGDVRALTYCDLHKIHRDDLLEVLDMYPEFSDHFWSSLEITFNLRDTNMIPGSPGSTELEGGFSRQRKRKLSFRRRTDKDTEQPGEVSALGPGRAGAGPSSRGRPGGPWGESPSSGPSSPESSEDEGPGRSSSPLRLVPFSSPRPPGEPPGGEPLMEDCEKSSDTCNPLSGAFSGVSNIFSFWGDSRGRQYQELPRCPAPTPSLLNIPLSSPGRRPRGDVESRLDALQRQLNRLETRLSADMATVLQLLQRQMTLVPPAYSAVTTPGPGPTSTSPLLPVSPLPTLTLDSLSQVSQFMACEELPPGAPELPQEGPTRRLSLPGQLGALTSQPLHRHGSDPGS
# Sequence of Cytochrome P450 2C9 (Homo sapiens) (P11712 whole entry, looked up): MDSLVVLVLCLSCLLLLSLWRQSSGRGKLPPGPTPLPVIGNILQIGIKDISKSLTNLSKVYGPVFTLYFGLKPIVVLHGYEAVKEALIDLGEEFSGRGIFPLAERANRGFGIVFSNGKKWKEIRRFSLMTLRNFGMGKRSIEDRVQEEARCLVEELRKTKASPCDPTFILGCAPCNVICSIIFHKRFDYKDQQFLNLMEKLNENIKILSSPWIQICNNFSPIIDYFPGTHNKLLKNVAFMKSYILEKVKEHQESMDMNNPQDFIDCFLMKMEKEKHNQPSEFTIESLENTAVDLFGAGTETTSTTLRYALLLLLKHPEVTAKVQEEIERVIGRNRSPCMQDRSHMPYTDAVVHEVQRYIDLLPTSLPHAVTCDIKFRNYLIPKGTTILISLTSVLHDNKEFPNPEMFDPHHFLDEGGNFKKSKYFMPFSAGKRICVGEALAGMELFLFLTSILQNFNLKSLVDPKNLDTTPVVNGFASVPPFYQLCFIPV
# Sequence of Cytochrome P450 2C19 (Homo sapiens) (P33261 whole entry, looked up): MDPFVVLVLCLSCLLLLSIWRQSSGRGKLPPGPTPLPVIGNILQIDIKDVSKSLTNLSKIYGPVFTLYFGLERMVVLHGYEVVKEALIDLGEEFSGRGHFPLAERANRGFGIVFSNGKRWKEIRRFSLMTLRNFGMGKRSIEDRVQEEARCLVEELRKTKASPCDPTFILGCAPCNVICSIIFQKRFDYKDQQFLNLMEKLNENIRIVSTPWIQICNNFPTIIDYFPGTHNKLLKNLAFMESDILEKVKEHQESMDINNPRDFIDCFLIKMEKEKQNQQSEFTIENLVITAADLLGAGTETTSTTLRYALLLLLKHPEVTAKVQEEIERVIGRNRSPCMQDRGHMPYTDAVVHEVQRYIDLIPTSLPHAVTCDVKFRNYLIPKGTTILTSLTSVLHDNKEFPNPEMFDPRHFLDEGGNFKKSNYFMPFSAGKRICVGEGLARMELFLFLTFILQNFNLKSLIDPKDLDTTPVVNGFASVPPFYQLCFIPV
# Sequence of Cytochrome P450 2D6 (Homo sapiens) (P10635 whole entry, looked up): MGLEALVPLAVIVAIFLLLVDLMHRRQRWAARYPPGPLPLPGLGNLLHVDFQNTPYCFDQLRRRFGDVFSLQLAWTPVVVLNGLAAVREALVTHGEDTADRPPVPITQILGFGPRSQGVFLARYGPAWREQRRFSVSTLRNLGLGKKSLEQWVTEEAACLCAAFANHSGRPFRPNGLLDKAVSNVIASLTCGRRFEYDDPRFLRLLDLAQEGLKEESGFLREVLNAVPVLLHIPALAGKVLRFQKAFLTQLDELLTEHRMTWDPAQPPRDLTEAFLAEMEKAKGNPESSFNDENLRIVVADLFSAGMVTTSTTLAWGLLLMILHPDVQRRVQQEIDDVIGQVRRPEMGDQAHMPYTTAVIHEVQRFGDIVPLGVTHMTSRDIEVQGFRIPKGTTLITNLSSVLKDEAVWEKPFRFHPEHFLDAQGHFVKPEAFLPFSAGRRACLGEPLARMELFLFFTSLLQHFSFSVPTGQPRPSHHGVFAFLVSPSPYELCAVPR
# Sequence of Cytochrome P450 1A2 (Homo sapiens) (P05177 whole entry, looked up): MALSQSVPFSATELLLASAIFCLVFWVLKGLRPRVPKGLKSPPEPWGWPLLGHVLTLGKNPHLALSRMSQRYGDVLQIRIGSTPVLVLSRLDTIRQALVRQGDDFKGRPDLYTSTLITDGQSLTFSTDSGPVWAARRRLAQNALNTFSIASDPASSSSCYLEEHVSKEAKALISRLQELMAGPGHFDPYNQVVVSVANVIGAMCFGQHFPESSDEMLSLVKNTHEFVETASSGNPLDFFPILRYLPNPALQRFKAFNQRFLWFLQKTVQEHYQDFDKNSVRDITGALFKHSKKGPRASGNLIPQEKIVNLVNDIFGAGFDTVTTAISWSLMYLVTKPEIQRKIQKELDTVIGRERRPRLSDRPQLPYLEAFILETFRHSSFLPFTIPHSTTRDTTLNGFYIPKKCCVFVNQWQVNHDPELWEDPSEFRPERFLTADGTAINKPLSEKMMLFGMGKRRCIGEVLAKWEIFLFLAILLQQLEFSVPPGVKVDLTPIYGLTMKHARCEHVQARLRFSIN
compound,measurement,setting,value
CCOC(=O)CC(CC(=O)OCC)(OC(C)=O)C(=O)OCC,Potency,[1],inactive
same,Potency,[2],12.6 µM (active)
same,Potency,[3],28.3 µM (active)
same,Potency,[4],inactive
same,Potency,[5],inactive
CC(C)(C)c1ccc(C=O)cc1,Potency,[1],inactive
same,Potency,[2],inactive
same,Potency,[3],inactive
same,Potency,[4],inactive
same,Potency,[5],inactive
CCCCCCCC[Si](OCC)(OCC)OCC,Potency,[1],inactive
same,Potency,[2],inactive
same,Potency,[3],inactive
same,Potency,[4],inactive
same,Potency,[5],inactive
C=CCCCCCCCCCCC,"activity change, negative = inhibition",[1],-22.8% [at 10.5 µM]
same,"activity change, negative = inhibition",[2],11.6% [at 10.5 µM]
same,"activity change, negative = inhibition",[3],-1.77% [at 10.5 µM]
same,"activity change, negative = inhibition",[4],6.79% [at 6.97 µM]
same,"activity change, negative = inhibition",[5],4% [at 10.5 µM]
NC(Cc1c[nH]c2ccccc12)C(=O)O (stereo unspecified),Potency,[1],17.5 µM (active)
same,Potency,[2],24.7 µM (active)
same,Potency,[3],31.1 µM (active)
same,Potency,[4],inactive
CCCCCC(=O)OCC,Potency,[1],inactive
same,Potency,[2],inactive
same,Potency,[3],inactive
same,Potency,[4],inactive
same,Potency,[5],inactive
CC(C)COC(=O)CC(C(=O)OCC(C)C)S(=O)(=O)O (stereo unspecified),Potency,[1],inactive
same,Potency,[2],inactive
same,Potency,[3],31.7 µM (active)
same,Potency,[6],inactive
same,Potency,[4],inactive
same,Potency,[5],inactive
Cc1ccccc1C,Potency,[1],inactive
same,Potency,[2],81.7 µM (active)
same,Potency,[3],inactive
same,Potency,[4],inactive
same,Potency,[5],inactive
O=C1c2ccccc2-c2ccccc21,Potency,[1],inactive
same,Potency,[2],57.9 µM (active)
same,Potency,[3],65 µM (active)
same,Potency,[6],0.58 µM (active)
same,Potency,[4],inactive
same,Potency,[5],inactive
NC(=O)NNC(N)=O,Potency,[1],inactive
same,Potency,[2],inactive
same,Potency,[3],79.6 µM (active)
same,Potency,[4],inactive
same,Potency,[5],inactive
OC[C@@H](O)[C@H](O)[C@@H](O)[C@@H](O)CO,Potency,[1],inactive
same,Potency,[2],44.8 µM (active)
same,Potency,[3],inactive
same,Potency,[4],inactive
same,Potency,[5],inactive
